Laboratory results taken from PubChem BioAssay (NCI).
“And” between values parts separate entries of the source, which are not always exact repeats. Equal values may be shown once. This is part of a sample that, as a whole, favours compounds with a hit. Of some 79,000 tested, about 15% had one in any assay. Some structures have more than one record in an assay (separate samples or runs), and their calls can disagree. The source made the active and inactive calls. No stated cut-off is given here; in the data, active means growth inhibition above about 70%; inactive means the rest.

How the values were obtained:
[1] = NCI Yeast Anticancer Drug Screen. Data for the wt1 strain (AID 149);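 further: 0% = growth of vehicle-treated wt1 cultures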; settings: S. cerevisiae wt1 strain (SPY 50644) growth inhibition, stronger effect = higher value
Procedure, shortened: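 The wt1 strain was treated with compounds, and growth was compared with vehicle-treated cultures to give inhibition.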

[2] = NCI Yeast Anticancer Drug Screen. Data for the rad50EPP+ strain (AID 151);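 further: 0% = growth of vehicle-treated control cultures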; settings: S. cerevisiae rad50 mutant strain, stronger effect = higher value
Procedure, shortened: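 Vehicle-normalised growth inhibition; rad50EPP+ yeast strain, altered in DNA damage repair, compound-treated.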

[3] = NCI Yeast Anticancer Drug Screen. Data for the mgt1 strain (AID 153); settings: S. cerevisiae mgt1 mutant growth inhibition, stronger effect = higher value
Procedure, shortened: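 Vehicle-normalized growth inhibition is determined in mgt1 yeast, a strain selected for a defined alteration in DNA repair or cell cycle control.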

[4] = NCI Yeast Anticancer Drug Screen. Data for the rad50 strain (AID 155);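 further: 0% = growth of vehicle-only cultures of the same strain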; settings: S. cerevisiae rad50 strain growth inhibition, stronger effect = higher value
Procedure, shortened: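 Cells are treated with compound, grown, and their growth is then scored against vehicle-only cultures of the same repair-deficient yeast strain.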

[5] = NCI Yeast Anticancer Drug Screen. Data for the mec2-1 strain (AID 157); settings: S. cerevisiae mec2-1 strain, stronger effect = higher value
Procedure, shortened: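 Mutant yeast (mec2-1) grown with compound; growth inhibition relative to vehicle control reported.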

[6] = NCI Yeast Anticancer Drug Screen. Data for the rad14 strain (AID 159);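 further: 0% = growth of vehicle-treated control cultures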; settings: S. cerevisiae rad14 strain growth inhibition, stronger effect = higher value
Procedure, shortened: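 Readout: yeast growth inhibition, referenced to vehicle-only cultures. Strain bears a defined alteration in DNA damage repair.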

[7] = NCI Yeast Anticancer Drug Screen. Data for the sgs1 mgt1 strain (AID 161);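 further: 0% = growth of cultures given vehicle only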; settings: S. cerevisiae sgs1 mgt1 strain, stronger effect = higher value
Procedure, shortened: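 Compounds are added to genetically altered yeast, and growth is compared with cultures given vehicle alone to give percent inhibition.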

[8] = NCI Yeast Anticancer Drug Screen. Data for the CLN2oe strain (AID 163);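 further: 0% = growth of vehicle-only control cultures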; settings: S. cerevisiae CLN2oe strain, stronger effect = higher value
Procedure, shortened: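 Compounds are applied to yeast harbouring a defined cell-cycle control change; reduced growth compared with vehicle-treated controls gives the value.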

[9] = NCI Yeast Anticancer Drug Screen. Data for the cln2 rad14 strain (AID 165);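 further: 0% = growth equal to vehicle treated cultures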; settings: S. cerevisiae cln2 rad14 strain, stronger effect = higher value
Procedure, shortened: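 Readout is yeast growth inhibition versus vehicle-treated controls, using a strain with cln2 and rad14 alterations exposed to compound.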

[10] = NCI Yeast Anticancer Drug Screen. Data for the bub3 strain (AID 167); settings: S. cerevisiae bub3 mutant strain, stronger effect = higher value
Procedure, shortened: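 Part of a panel of yeast mutants defective in DNA damage repair or cell cycle regulation. Each strain is grown with compound, and inhibition is calculated relative to solvent-treated cultures.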

[11] = NCI Yeast Anticancer Drug Screen. Data for the wt2 strain (AID 169);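 further: 0% = growth of vehicle-treated yeast cultures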; settings: S. cerevisiae wt2 strain growth inhibition, stronger effect = higher value
Procedure, shortened: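 Against vehicle-treated controls, the growth of yeast exposed to each compound was compared, and the inhibition was recorded.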

[12] = NCI Yeast Anticancer Drug Screen. Data for the mlh1 strain (AID 171);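 further: 0% = growth of vehicle-treated control cultures of the same strain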; settings: S. cerevisiae mlh1 strain growth inhibition, stronger effect = higher value
Procedure, shortened: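 Measured: yeast growth. Reference: vehicle-treated controls. Organism: strain with a defined alteration affecting DNA damage repair or cell cycle control, treated with compound.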

[13] = NCI Yeast Anticancer Drug Screen. Data for the sgs1 strain (AID 173);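 further: 0% = growth of vehicle-only control cultures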; settings: S. cerevisiae sgs1 mutant, stronger effect = higher value
Procedure, shortened: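 Each compound was added to cultures of the altered yeast strain. Growth was recorded, and inhibition was derived by comparison with vehicle controls.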

[14] = NCI Yeast Anticancer Drug Screen. Data for the mlh1 rad18 strain (AID 175); settings: S. cerevisiae mlh1 rad18 strain growth inhibition, stronger effect = higher value
Procedure, shortened: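 Genetically defined yeast (DNA repair-deficient) exposed to compounds; growth inhibition determined relative to vehicle.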

[15] = NCI Yeast Anticancer Drug Screen. Data for the rad18 strain (AID 177); settings: S. cerevisiae rad18 mutant growth inhibition, stronger effect = higher value
Procedure, shortened: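 Vehicle-treated cultures served as the baseline for scoring compound-induced growth inhibition in DNA-repair-mutant yeast.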

[16] = at 5.0 µM (retest, dose inferred, filed as 0.5)
[17] = at 50.0 µM (retest, dose inferred, filed as 5.0)

Measured: growth inhibition

CCCCCC(=O)C(C)(c1nc2n(c1O)/C(=N/C(=O)Nc1ccc(Cl)cc1)N=N2)c1nc2n(c1O)/C(=N/C(=O)Nc1ccc(Cl)cc1)N=N2
active: [2]; at 100.0 µM 79% | [10]; at 50.0 µM 98.2%
inactive: [1]; at 1.2 µM 3% | [1]; at 3.7 µM -4% | [1]; at 11.0 µM -3% | [1]; at 33.0 µM 1% | [1]; at 100.0 µM 18% | [2]; at 1.2 µM 8% | [2]; at 3.7 µM 16% | [2]; at 11.0 µM 32% | [2]; at 33.0 µM 60% | [3]; at 1.2 µM 2% | [3]; at 3.7 µM 4% | [3]; at 11.0 µM -5% | [3]; at 33.0 µM 9% | [3]; at 100.0 µM 57% | [4]; at 1.2 µM 6% | [4]; at 3.7 µM 0% | [4]; [16] -7% | [4]; at 11.0 µM 6% | [4]; at 33.0 µM 24% | [4]; [17] 14% | [4]; at 50.0 µM -11.6% | [4]; at 100.0 µM 44% | [5]; at 1.2 µM -3% | [5]; at 3.7 µM -1% | [5]; [16] 20% | [5]; at 11.0 µM 2% | [5]; at 33.0 µM 8% | [5]; [17] 41% | [5]; at 50.0 µM -11.2% | [5]; at 100.0 µM 30% | [6]; at 1.2 µM -1% | [6]; at 3.7 µM 2% | [6]; at 11.0 µM -2% | [6]; at 33.0 µM 4% | [6]; at 100.0 µM 50% | [7]; [16] 12% | [7]; [17] 64% | [7]; at 50.0 µM -5.1% | [8]; at 1.2 µM -5% | [8]; at 3.7 µM -8% | [8]; at 11.0 µM -5% | [8]; at 33.0 µM 2% | [8]; at 100.0 µM 27% | [9]; [16] -27% | [9]; [17] 3% | [9]; at 50.0 µM -23.3% | [10]; at 1.2 µM -6% | [10]; at 3.7 µM -9% | [10]; [16] -42% | [10]; at 11.0 µM -8% | [10]; at 33.0 µM -1% | [10]; [17] 38% | [10]; at 100.0 µM 20% | [11]; at 1.2 µM -1% | [11]; at 3.7 µM -1% | [11]; at 11.0 µM 4% | [11]; at 33.0 µM 19% | [11]; at 100.0 µM 45% | [12]; at 1.2 µM -4% | [12]; at 3.7 µM -1% | [12]; at 11.0 µM 6% | [12]; at 33.0 µM 22% | [12]; at 100.0 µM 59% | [13]; at 1.2 µM 2% | [13]; at 3.7 µM 1% | [13]; at 11.0 µM 6% | [13]; at 33.0 µM 25% | [13]; at 100.0 µM 54% | [14]; [16] -26% | [14]; [17] 55% | [14]; at 50.0 µM 7% | [15]; at 1.2 µM -1% | [15]; at 3.7 µM 7% | [15]; at 11.0 µM 9% | [15]; at 33.0 µM 21% | [15]; at 100.0 µM 51%

O=C(/C(=C/c1ccccc1)CBr)c1ccccc1
80.5% (active) and 61.1% (inactive): [5]; at 50.0 µM
74% (active) and 59% (inactive): [7]; at 50.0 µM
66.5% (inactive) and 79.2% (active): [4]; at 50.0 µM
57.4% (inactive) and 83.7% (active): [10]; at 50.0 µM
inactive: [1]; at 1.2 µM 0% | [1]; at 3.7 µM 11% | [1]; at 11.0 µM 43% | [2]; at 1.2 µM 17% | [2]; at 3.7 µM 50% | [3]; at 1.2 µM -1% | [3]; at 3.7 µM 7% | [3]; at 11.0 µM 49% | [4]; at 1.2 µM 4% | [4]; at 3.7 µM 15% | [4]; [16] 22% | [4]; at 11.0 µM 61% | [5]; at 1.2 µM 3% | [5]; at 3.7 µM 12% | [5]; [16] 3% | [5]; at 11.0 µM 58% | [6]; at 1.2 µM 3% | [6]; at 3.7 µM 9% | [6]; at 11.0 µM 38% | [7]; [16] 50% | [8]; at 1.2 µM 2% | [8]; at 3.7 µM 6% | [8]; at 11.0 µM 47% | [9]; [16] 25% | [9]; at 50.0 µM 41.5% and 67.5% | [10]; at 1.2 µM -3% | [10]; at 3.7 µM 0% | [10]; [16] 22% | [10]; at 11.0 µM 54% | [11]; at 1.2 µM 4% | [11]; at 3.7 µM 14% | [11]; at 11.0 µM 62% | [12]; at 1.2 µM 3% | [12]; at 3.7 µM 11% | [12]; at 11.0 µM 67% | [13]; at 1.2 µM 5% | [13]; at 3.7 µM 21% | [14]; [16] 68% | [15]; at 1.2 µM 6% | [15]; at 3.7 µM 22%
active: [1]; at 33.0 µM 90% | [1]; at 100.0 µM 99% | [2]; at 11.0 µM 82% | [2]; at 33.0 µM 96% | [2]; at 100.0 µM 99% | [3]; at 33.0 µM 95% | [3]; at 100.0 µM 99% | [4]; at 33.0 µM 96% | [4]; [17] 98% | [4]; at 100.0 µM 99% | [5]; at 33.0 µM 96% | [5]; [17] 98% | [5]; at 100.0 µM 99% | [6]; at 33.0 µM 93% | [6]; at 100.0 µM 99% | [7]; [17] 99% | [8]; at 33.0 µM 95% | [8]; at 100.0 µM 99% | [9]; [17] 93% | [10]; at 33.0 µM 94% | [10]; [17] 94% | [10]; at 100.0 µM 99% | [11]; at 33.0 µM 95% | [11]; at 100.0 µM 99% | [12]; at 33.0 µM 97% | [12]; at 100.0 µM 99% | [13]; at 11.0 µM 77% | [13]; at 33.0 µM 96% | [13]; at 100.0 µM 99% | [14]; [17] 99% | [14]; at 50.0 µM 74.5% and 90.6% | [15]; at 11.0 µM 81% | [15]; at 33.0 µM 96% | [15]; at 100.0 µM 99%
